The supplement of paper PMC3484114
± gives the standard deviation.

What follows are compounds tested on OVCAR-3-derived ovarian cancer stem-like cells (spheroids) (assay: cell growth relative to untreated control; higher = more growth (less inhibition)). Settings: 2.29 µM; 96 h.
In short: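 Percent growth was calculated against untreated wells once blanks were subtracted and Grubbs outliers removed. The cells were OVCAR-3 spheroid-derived stem-like cells, trypsinized and plated at 50,000 cells/mL in stem cell medium on ultra-low attachment 96-well plates for a 24 h preincubation. They were then exposed to compounds at 2.29 uM for 96 h at 37°C, 5% CO2, in 4 replicate wells, and viability was measured by TOX8 resazurin fluorescence (ex 560/em 590 nm) after 4 h.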
Work on `[O-][n+]1ccccc1[S-].[O-][n+]1ccccc1[S-].[Zn+2]` yielded a cell growth of 95.8 ± 7.8%.
`CC[C@@]1(O)C[C@H](O)c2c(O)c3c(c(O)c2[C@H]1C(=O)OC)C(=O)c1cccc(O)c1C3=O` was tested, and the cell growth was 49.5 ± 20%.
`O=[N+]([O-])[O-].O=[N+]([O-])[O-].O=[N+]([O-])[O-].[Ga+3]` gave a cell growth of 120 ± 11%.
With `COc1cc(C2c3cc4c(cc3C(O)C3COC(=O)C23)OCO4)cc(OC)c1OC` (stereo unspecified) the cell growth was 31 ± 5.3%.
Work on `COc1ccc(C[C@@H]2NC[C@@H](O)[C@@H]2OC(C)=O)cc1` yielded a cell growth of 94.2 ± 33%.
`[Cl][Hg][c]1ccc2ccccc2c1` gave a cell growth of 62.6 ± 8.8%.
`CCOC(OCC)C(CC)[Se]c1ccccc1[N+](=O)[O-]` (stereo unspecified) showed a cell growth of 120 ± 21%.
`Fc1cccc(F)c1C1SCc2nc3ccccc3n21` (stereo unspecified) was tested, and the cell growth was 78.4 ± 9.6%.
With `CC[C@](C)(O)C(=O)O[C@H]1C(=O)O[C@@H]2C[C@H]3C(C)=CC(=O)[C@@H](O)[C@]3(C)[C@H]3C4(O)OC[C@]32[C@@H]1[C@@H](C)[C@H]4O` the cell growth was 35.2 ± 15%.
`CC1(C)CC2=NO[Se]3=C2C(=NO3)C1` gave a cell growth of 22.1 ± 4.6%.
Work on `CC1OC(O[C@@H]2C=C3CC[C@@H]4[C@H](CC[C@]5(C)[C@@H](c6ccc(=O)oc6)CC[C@]45O)[C@@]3(C)CC2)C(O)C(O)C1O` (stereo partly specified) yielded a cell growth of 24.5 ± 6.9%.
